Results taken from the supplement of paper PMC3724861.
The entries come from a sample that favours hits as a whole. The true hit rate is not given. Unmarked numbers belong to inactive results.

These sequences were tested on T1, Caupolican (Caup) homeodomain DNA-binding domain (assay: PBM E-score (8-mer, recovered from the published 9-mer minima) (E-score (dimensionless, -0.5 to 0.5)); Drosophila protein; higher = stronger relative binding preference, active = 0.31 or more).
T1 sequence: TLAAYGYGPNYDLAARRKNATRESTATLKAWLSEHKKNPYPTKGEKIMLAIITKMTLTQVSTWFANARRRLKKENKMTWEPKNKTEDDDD
Method in brief: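 An enrichment score, with higher meaning stronger, expresses relative binding preference for each short DNA word. The protein used was Caup's homeodomain DNA-binding domain (residues 214-303), produced by in vitro transcription and translation and tested at 100 nM on custom-designed protein binding microarrays. The 8-mer values were recovered from published 9-mer scores, each equal to the lower of its two constituent 8-mer scores.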

Sequence | PBM E-score
CCATGTAG | 0.268
AGACAAGA | 0.256
CGCTGAAG | -0.19
CAGGTACA | 0.298
GAATAACA | 0.301
ATCATGTG | 0.226
TGGACACA | 0.199
AGCCATAA | 0.0213
AGGTAGAA | 0.0148
GACATAAA | 0.288
AGTTTCCA | 0.0163
CACTGGAG | -0.159
AACAAGTA | 0.33 (active)
CCTACAAC | 0.21
TCATGCAA | 0.146
AGTTACAG | 0.189
AACTGGCC | -0.147
CATTAACA | 0.234
AGTACATC | 0.342 (active)
ACATGATA | 0.413 (active)
CGGCTATC | -0.134

Sequence | PBM E-score
CTGTGTTA | 0.259
CCGGTAAC | -0.0103
GTCTGTTA | 0.161
ATTATTAA | 0.191
AACATACT | 0.31 (active)
AGCATGCC | -0.0456
TACTAACA | 0.253
AACACAAA | 0.207
ACATGTAT | 0.469 (active)
CCATGTAC | 0.411 (active)
CAAGAGAG | -0.0747
CGCGGAGA | -0.112
AAAGCCCC | -0.238
ATCCTCCG | -0.0647
AACACGAG | 0.266
AGTCATTG | 0.121
CAAAGTAC | 0.172
AGTAACAC | 0.24
GTGTTATA | 0.334 (active)
ACTGTACC | 0.107
